# From the supplement of paper PMC12494721
# Counter-ions that a name gives are not always drawn.
# Legend:
# Settings in all cases: incubation time: 27 h, anaerobic, 37 °C;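 for the amine columns active = adjusted P below 0.05 in both replicates with a change the same way and a mean fold change under 0.8 or over 1.25; inactive = the rest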
# [1] = tested on: Clostridium sporogenes DSM 1664; experiment: growth (OD595) fold change vs plate DMSO controls (fold change (ratio)); higher = more growth
# Method in brief: (§1)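 Growth is the fold change relative to the median of plate DMSO controls. Readings came from anaerobic mGAM cultures in 96-well plates grown for 27 h at 37 °C and read at 595 nm. They were blank-subtracted, corrected for compound background with 20 µM compound solutions in water, and converted to OD with a calibration factor of 5. Values are means of 2 biological replicates, and fold changes above 1.5 were set to NA.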
# Escherichia coli IAI1 [2] = experiment: as above
# Method in brief: as §1
# [3] = tested on: Klebsiella aerogenes DSM 30053; experiment: as above
# Method in brief: as §1
# [4] = tested on: Ruminococcus gnavus DSM 108212; experiment: as above
# Method in brief: as §1
# [5] = tested on: Klebsiella aerogenes DSM 30053; experiment: fold change of Histamine concentration vs plate DMSO controls (fold change (ratio)); higher = more amine produced, active = hit call of the paper (significant change in both replicates, either direction)
# Method in brief: (§2)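 Using LC–triple-quadrupole MS with dynamic MRM, amines were quantified against external calibration curves and corrected for drift within each batch. Samples were whole anaerobic mGAM cultures of four gut strains, grown 27 h at 37 °C from OD 0.1 before 1:1 dilution, extracted with cold acetonitrile/methanol containing 0.1% formic acid and centrifuged. Compounds were present at 20 µM final (sweeteners at 50 µM final). The numbers are fold changes versus plate DMSO controls, each the mean of 2 biological replicates.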
# [6] = tested on: Clostridium sporogenes DSM 1664; experiment: fold change of Tryptamine concentration vs plate DMSO controls (fold change (ratio)); higher = more amine produced, active = hit call of the paper (significant change in both replicates, either direction)
# Method in brief: as §2
# [7] = tested on: Ruminococcus gnavus DSM 108212; experiment: as above
# Method in brief: as §2
# Escherichia coli IAI1 [8] = experiment: fold change of Putrescine concentration vs plate DMSO controls (fold change (ratio)); higher = more amine produced, active = hit call of the paper (significant change in both replicates, either direction)
# Method in brief: as §2
# [9] = tested on: Klebsiella aerogenes DSM 30053; experiment: as above
# Method in brief: as §2
# Escherichia coli IAI1 [10] = experiment: fold change of Cadaverine concentration vs plate DMSO controls (fold change (ratio)); higher = more amine produced, active = hit call of the paper (significant change in both replicates, either direction)
# Method in brief: as §2
# [11] = tested on: Klebsiella aerogenes DSM 30053; experiment: as above
# Method in brief: as §2
# [12] = tested on: Ruminococcus gnavus DSM 108212; experiment: fold change of 2-Phenylethylamine concentration vs plate DMSO controls (fold change (ratio)); higher = more amine produced, active = hit call of the paper (significant change in both replicates, either direction)
# Method in brief: as §2
Compound,growth [1],growth (Escherichia coli IAI1 [2]),growth [3],growth [4],fold change of Histamine concentration [5],fold change of Tryptamine concentration [6],fold change of Tryptamine concentration [7],fold change of Putrescine concentration (Escherichia coli IAI1 [8]),fold change of Putrescine concentration [9],fold change of Cadaverine concentration (Escherichia coli IAI1 [10]),fold change of Cadaverine concentration [11],fold change of 2-Phenylethylamine concentration [12]
CCN1CCCC1CNC(=O)c1cc(S(=O)(=O)CC)c(N)cc1OC (stereo not given) [Amisulpride] (20 µM),1.16,0.998,1,1.31,1.01 (inactive),1.01 (inactive),1.04 (inactive),1.01 (inactive),0.999 (inactive),0.987 (inactive),0.999 (inactive),1.05 (inactive)
O=C(COc1ccc(Cl)cc1)N1CCN(Cc2ccc3c(c2)OCO3)CC1 [Fipexide hydrochloride] (20 µM),1.05,0.947,0.961,0.87,1 (inactive),0.943 (inactive),0.945 (inactive),1 (inactive),1.01 (inactive),0.953 (inactive),1.01 (inactive),0.916 (inactive)
Clc1ccc2c(c1)CCc1cccnc1C2=C1CCNCC1 [Desloratadine] (20 µM),0.922,0.981,0.992,0.972,1.07 (inactive),1.11 (inactive),0.962 (inactive),1 (inactive),1.01 (inactive),0.976 (inactive),0.987 (inactive),1.02 (inactive)
COc1cc(C(=O)NC2CCCNC2)cc(OC)c1OC (stereo not given) [Troxipide] (20 µM),0.822,1.02,0.99,0.845,0.989 (inactive),1.03 (inactive),1.06 (inactive),0.965 (inactive),0.983 (inactive),0.978 (inactive),0.996 (inactive),1.02 (inactive)
NS(=O)(=O)c1cc(Cl)c(Cl)c(S(N)(=O)=O)c1 [Dichlorphenamide] (20 µM),0.963,0.998,1.2,0.536,0.902 (inactive),0.966 (inactive),0.572 (inactive),1.06 (inactive),1.01 (inactive),0.995 (inactive),1.03 (inactive),0.54 (inactive)
CCCCC(CC)CN1C(=O)[C@@H]2[C@H](C1=O)[C@@H]1C=C[C@H]2C1 (mixture of isomers) (20 µM),1.03,1.02,1.06,1.02,0.925 (inactive),0.978 (inactive),1.05 (inactive),0.993 (inactive),0.987 (inactive),1.02 (inactive),1 (inactive),1.06 (inactive)
C=C(C)[C@@H]1CC=C(/C=N/O)CC1 [Perillartine] (50 µM),1.04,1.04,1.09,1.11,0.933 (inactive),1.02 (inactive),1 (inactive),0.985 (inactive),1.03 (inactive),0.99 (inactive),1.02 (inactive),1 (inactive)
Nc1c2ccccc2nc2ccccc12 [Aminacrine] (20 µM),0.903,1.11,0.922,1.45,1.07 (inactive),0.923 (inactive),0.911 (inactive),1.15 (inactive),0.952 (inactive),1.29 (active),0.964 (inactive),0.947 (inactive)
CC(C)NC(=N)NC(=N)Nc1ccc(Cl)cc1 [Proguanil hydrochloride] (20 µM),0.986,0.955,0.964,0.969,1.06 (inactive),1.04 (inactive),1.03 (inactive),1.09 (inactive),0.997 (inactive),0.868 (inactive),0.979 (inactive),1.02 (inactive)
O=S(=O)(c1cccc2cnccc12)N1CCCNCC1 [Fasudil Hydrochloride] (20 µM),1.22,0.981,0.977,0.969,1.05 (inactive),0.964 (inactive),1.01 (inactive),1.01 (inactive),1.03 (inactive),1.03 (inactive),1.01 (inactive),0.942 (inactive)
Nc1ccc(S(=O)(=O)Nc2ncccn2)cc1 [Sulfadiazine] (20 µM),0.978,0.939,1.06,0.958,0.966 (inactive),0.955 (inactive),0.997 (inactive),0.976 (inactive),1 (inactive),1.03 (inactive),1.01 (inactive),1.02 (inactive)
CCCCC1(COC(=O)CCC(=O)O)C(=O)N(c2ccccc2)N(c2ccccc2)C1=O [Suxibuzone] (20 µM),0.913,1.04,1.06,1.12,0.877 (inactive),1.07 (inactive),0.929 (inactive),0.993 (inactive),0.987 (inactive),0.957 (inactive),1 (inactive),0.906 (inactive)
CCN(CC)CCOCCOC(=O)C1(c2ccccc2)CCCC1 [Carbetapentane citrate] (20 µM),1.08,1,0.996,0.743,0.992 (inactive),1.02 (inactive),0.995 (inactive),0.958 (inactive),0.996 (inactive),0.988 (inactive),0.993 (inactive),0.979 (inactive)
CCN(CC)CCCC(C)Nc1c2ccc(Cl)cc2nc2ccc(OC)cc12 (stereo not given) [Quinacrine dihydrochloride hydrate] (20 µM),1.09,1.03,0.892,1.36,1.03 (inactive),1.1 (inactive),1.07 (inactive),1.03 (inactive),0.928 (inactive),0.982 (inactive),0.996 (inactive),1.08 (inactive)
CNC1(C)C2CCC(C2)C1(C)C (stereo not given) [Mecamylamine hydrochloride] (20 µM),1.03,1.06,1.02,1.17,1.02 (inactive),1.06 (inactive),1.03 (inactive),0.992 (inactive),0.994 (inactive),0.968 (inactive),1 (inactive),1.06 (inactive)
N=C(N)NC(=N)NCCc1ccccc1 [Phenformin hydrochloride] (20 µM),0.958,1.01,1.07,0.756,1 (inactive),1.03 (inactive),1.03 (inactive),0.964 (inactive),1 (inactive),1.07 (inactive),1.01 (inactive),1.05 (inactive)
CC(C)(C)NC[C@H](O)COc1cccc2c1CCCC2=O [(-) Levobunolol hydrochloride] (20 µM),0.999,0.973,0.98,0.872,1.06 (inactive),1 (inactive),0.916 (inactive),1.04 (inactive),1.03 (inactive),0.996 (inactive),1 (inactive),0.866 (inactive)
N=c1nc(N2CCCCC2)cc(N)n1O [Minoxidil] (20 µM),0.888,0.963,1.03,0.722,0.98 (inactive),0.937 (inactive),1.01 (inactive),0.982 (inactive),0.987 (inactive),0.995 (inactive),1.01 (inactive),1.05 (inactive)
C=C(CC)C(=O)c1ccc(OCC(=O)O)c(Cl)c1Cl [Ethacrynic acid] (20 µM),1.11,0.984,1.01,1.19,0.964 (inactive),1.01 (inactive),0.941 (inactive),0.972 (inactive),1.03 (inactive),0.985 (inactive),0.999 (inactive),0.917 (inactive)
COc1ccc2[nH]c([S+]([O-])Cc3ncc(C)c(OC)c3C)nc2n1 (stereo not given) [Tenatoprazole] (20 µM),1,1.06,1.04,1.14,0.985 (inactive),1.03 (inactive),1.01 (inactive),1.06 (inactive),0.996 (inactive),0.977 (inactive),0.995 (inactive),1.01 (inactive)
NS(=O)(=O)c1cc2c(cc1C(F)(F)F)NC(Cc1ccccc1)NS2(=O)=O (stereo not given) [Bendroflumethiazide] (20 µM),0.897,1.01,1.06,1.05,0.915 (inactive),0.993 (inactive),0.993 (inactive),0.977 (inactive),0.971 (inactive),0.959 (inactive),1 (inactive),0.957 (inactive)
CN1CCCC(CC2c3ccccc3Sc3ccccc32)C1 (stereo not given) [Metixene hydrochloride] (20 µM),1.02,0.988,1.02,1.25,0.998 (inactive),1.06 (inactive),0.807 (inactive),0.956 (inactive),1.02 (inactive),0.999 (inactive),1.01 (inactive),0.88 (inactive)
CC(=O)Nc1c(I)c(NC(C)=O)c(I)c(C(=O)O)c1I [Diatrizoic acid dihydrate] (20 µM),1.28,1.05,1.01,0.851,1.03 (inactive),0.947 (inactive),1.05 (inactive),1.07 (inactive),0.983 (inactive),1.01 (inactive),0.988 (inactive),1.01 (inactive)
CN[C@@H]1CCc2[nH]c3ccc(C(N)=O)cc3c2C1 [Frovatriptan succinate] (20 µM),1.12,0.98,0.991,1.01,1.05 (inactive),0.957 (inactive),0.964 (inactive),1.03 (inactive),1 (inactive),1.03 (inactive),0.984 (inactive),0.945 (inactive)
CNC(=O)OCc1cccc(COC(=O)NC)n1 [Pyricarbate] (20 µM),0.9,1.02,1.03,1.02,0.976 (inactive),0.953 (inactive),1.03 (inactive),1.03 (inactive),0.995 (inactive),1.05 (inactive),0.995 (inactive),1.06 (inactive)
